Sampled rows, rich in hits. Any-hit rate of the full collection: about 6.9%.
KB-V1 cytotox: KB-V1 MDR subline cytotoxicity; KB-V1 MDR cells viability, CellTiter-Glo, 72 h; Potency, µM (highest dose often 46.1 µM), hits mostly cytotoxic; actives 3.4% (n = 400,000); further: potency means the concentration at half of the fitted maximal effect; on the % scale 0 is the no-effect control and ±100 the full control effect; nearly all actives have a fitted effect of over 60% in size
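Cells of the MDR subline KB-V1 are plated, dosed with compound at multiple concentrations, and incubated 72 h at 37 degrees C; CellTiter-Glo is then added and luminescence read after 10 min.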
MCF10A rerep: induces DNA re-replication in MCF 10a normal breast cells; AID 624296; MCF 10A DNA re-replication, Hoechst nuclear intensity, 48 h; Potency, µM (highest dose often 46.1 µM), without a hit: at the highest dose activity, positive = re-replication, hits mostly activators; actives 2.9% (n = 350,000); further: potency means the concentration at half of the fitted maximal effect; % of control where 0% means no effect; nearly all actives have a fitted effect of over 50% in size
SW480 rereplic: induces DNA re-replication in SW480 colon adenocarcinoma cells; actives 1.8% (n = 340,000); Potency, µM (titrated, usually from 46.1 µM), inactives show at the highest dose re-replication activation, most hits filed as activators; AID 624297; SW480 DNA re-replication, Hoechst DNA content imaging, 48 h; further: potency means the concentration at half of the fitted maximal effect; % of control where 0% means no effect; nearly all actives have a fitted effect of over 55% in size
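Image-based read-out: total Hoechst fluorescence of nuclei (405 nm excitation, 500-530 nm emission), with hits raising the fraction of high-intensity nuclei. SW480 colon cells incubated 48 hr with compounds at 37 C.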
S-ASM inh: human S-ASM enzyme inhibition; placental ASM, HMU-PC fluorogenic substrate, 60 min; P17405; AID 504937; actives 0.006% (n = 340,000); Potency, µM (titrated, usually from 57.5 µM), for inactives: at the highest dose activity change, negative = inhibition, usual class: inhibitors; further: potency means the concentration at half of the fitted maximal effect
Target sequence (P17405 47-631 limits assumed): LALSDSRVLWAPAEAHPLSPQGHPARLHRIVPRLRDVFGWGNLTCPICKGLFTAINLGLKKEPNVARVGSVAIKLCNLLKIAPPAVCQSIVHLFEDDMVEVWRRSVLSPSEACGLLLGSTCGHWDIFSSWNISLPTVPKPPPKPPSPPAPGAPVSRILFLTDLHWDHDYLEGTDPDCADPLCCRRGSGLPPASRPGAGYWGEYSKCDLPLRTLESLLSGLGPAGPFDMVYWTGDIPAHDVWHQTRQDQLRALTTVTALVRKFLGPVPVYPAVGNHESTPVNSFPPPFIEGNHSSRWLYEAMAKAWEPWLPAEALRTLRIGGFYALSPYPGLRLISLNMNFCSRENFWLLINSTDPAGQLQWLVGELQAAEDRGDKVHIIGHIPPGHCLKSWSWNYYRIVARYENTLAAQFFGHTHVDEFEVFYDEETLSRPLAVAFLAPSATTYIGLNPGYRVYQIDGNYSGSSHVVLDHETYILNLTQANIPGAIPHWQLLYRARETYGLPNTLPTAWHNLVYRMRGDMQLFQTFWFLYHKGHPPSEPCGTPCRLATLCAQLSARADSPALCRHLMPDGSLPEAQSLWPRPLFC
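Human placenta-derived ASM enzyme was preincubated with compound for 10 minutes at room temperature, then given fluorogenic substrate HMU-PC0 (9 uM final) for 60 minutes at 37 °C; a pH 10 stop preceded fluorescence reading at Ex 386/Em 447 nm.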
KB-3-1 cytotox: KB-3-1 parental cell cytotoxicity; Potency, µM (series often up to 46.1 µM), hits mostly cytotoxic; actives 1.4% (n = 400,000); KB-3-1 viability, CellTiter-Glo ATP luminescence, 72 h; AID 1347075; further: potency means the concentration at half of the fitted maximal effect; on the % scale 0 is the no-effect control and ±100 the full control effect; nearly all actives have a fitted effect of over 60% in size
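Multi-concentration cytotoxicity screen in KB-3-1 cells grown in DMEM lacking phenol red with 10% FBS. After 72 h at 37 °C with compound, ATP-dependent luminescence was recorded.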
Giardia kill: kills Giardia lamblia | Giardia lamblia trophozoite viability | activity change, % at 7.66 µM, hits read low | actives 0.15% (n = 340,000) | AID 540267; in the data active means activity change below about -80%; inconclusive means between about -30% and that limit;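 further: parasites exposed to compound for two days anaerobically before the ATP read; on the % scale 0 is the no-effect control and ±100 the full control effect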
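Viability, read as ATP luminescence: trophozoites at 100 cells/well, compound added, 48 hrs anaerobic at 37 deg C, then 15-30 min room-temperature development before reading.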
An asterisk follows results filed as active; ! = a repeat was not active; [ ] = another dose, or the depositor's remark. Unless noted, the call rests on the fitted dose curve; in most records, active means well fitted curve in the direction sought with a large enough effect; inconclusive means small, poorly fitted or top-dose-only effect, or another doubt; inactive means no such curve, though single readings can be large; an effect the other way counts as inactive or inconclusive.

COC(=O)c1c(NC(=O)c2ccccc2)sc(C(=O)c2ccccc2)c1C was read as KB-V1 cytotox inconclusive, MCF10A rerep 6.5µM*, SW480 rereplic 2%, S-ASM inh -3%, KB-3-1 cytotox inconclusive and Giardia kill 18.
CCCCNc1sc(S(=O)(=O)CC)nc1S(=O)(=O)c1ccc(C)cc1 was read as KB-V1 cytotox inactive and KB-3-1 cytotox inactive.
Screening COc1ccc(NC(=O)COC(=O)c2c3c(nc4ccccc24)CCCC3)cc1Cl returned KB-V1 cytotox 16µM*, MCF10A rerep inconclusive, SW480 rereplic -7%[9.22 µM], S-ASM inh -21%, KB-3-1 cytotox inactive and Giardia kill 0.
Screening COc1ccccc1-c1cc(C(=O)NCCc2ccccc2)no1 returned KB-V1 cytotox 12µM*!, MCF10A rerep 15µM*, SW480 rereplic inconclusive, S-ASM inh -5%, KB-3-1 cytotox inconclusive and Giardia kill 12.
`COc1ccc(CCNc2cc(C)nc3c(-c4ccccc4)cnn23)cc1OC` gave KB-V1 cytotox inactive, MCF10A rerep inconclusive, SW480 rereplic 6%, S-ASM inh 8%, KB-3-1 cytotox inactive and Giardia kill 10.
`COC(=O)C(Cc1c[nH]c2ccccc12)NC(=O)COc1ccc(Cl)cc1Cl` (configuration not stated) gave Giardia kill 13.
`CC1CCC(NC(=O)C2CCN(C(=O)Nc3ccccc3)CC2)CC1` (configuration not stated) gave KB-V1 cytotox 16µM*, MCF10A rerep inconclusive, SW480 rereplic -1%, S-ASM inh 3%, KB-3-1 cytotox inactive and Giardia kill 12.
Screening Cc1cc(N2CCN(c3ccc(C(F)(F)F)cc3[N+](=O)[O-])CC2)c2ccccc2n1 returned KB-V1 cytotox inactive, MCF10A rerep inconclusive, SW480 rereplic -1%, S-ASM inh -19%, KB-3-1 cytotox inconclusive and Giardia kill -6.
`CCOC(=O)c1cc(OC(=O)c2cccc(F)c2)n(-c2ccccc2)n1` gave KB-V1 cytotox inactive and KB-3-1 cytotox inactive.
COc1ccc(-c2c3c(=O)n(C)c(=O)n(C)c3c3n2-c2ccccc2NC3c2ccc(OC)cc2)cc1 (configuration not stated) was read as KB-V1 cytotox inactive and KB-3-1 cytotox inactive.
For O=C(Nc1ccc2c(c1)N(C1CCCC1)C(=O)c1ccccc1S2)c1ccccc1F the results were KB-V1 cytotox inactive and KB-3-1 cytotox inconclusive.
CCOc1ccc(NC(=O)CSc2oc(-c3cccs3)nc2S(=O)(=O)c2ccc(C)cc2)cc1 was read as KB-V1 cytotox inactive and KB-3-1 cytotox inactive.
Screening CCOC(=O)c1c(-c2ccccc2)oc2ccc(NS(=O)(=O)c3ccc(C)cc3C)cc12 returned KB-V1 cytotox inactive and KB-3-1 cytotox inactive.
Screening CCOc1ccccc1C=C1SC(=S)NC1=O returned KB-V1 cytotox inactive, MCF10A rerep 18µM*, SW480 rereplic 10%, S-ASM inh -3%, KB-3-1 cytotox inactive and Giardia kill -21.
`CC1(C)CC(C(CCN(Cc2ccccc2)C(=O)c2ccco2)c2ccc(F)cc2)CCO1` (configuration not stated) gave KB-V1 cytotox 9.2µM*, MCF10A rerep 8.2µM*, SW480 rereplic -77%, S-ASM inh -11%, KB-3-1 cytotox inconclusive and Giardia kill -13.
O=C(N/N=C/c1ccncc1)C1C2CCCCCCC21 (configuration not stated) was read as KB-V1 cytotox inactive, MCF10A rerep -21%, SW480 rereplic -2%, S-ASM inh -2%, KB-3-1 cytotox inactive and Giardia kill 3.
For O=S(=O)(Oc1ccccc1)c1ccc(Cl)c(Cl)c1 the results were KB-V1 cytotox inconclusive, MCF10A rerep -15%, SW480 rereplic -9%, S-ASM inh -1%, KB-3-1 cytotox inactive and Giardia kill 6.
For CN(C)c1ccc(C=c2c3ccccc3n3c2cc(-c2ccc(Cl)cc2)[n+]3C)cc1 the results were KB-V1 cytotox inactive, MCF10A rerep 26%, SW480 rereplic inconclusive, S-ASM inh -4%, KB-3-1 cytotox 7.3µM* and Giardia kill 32.
Screening CC(C)(C)C1CCc2onc(C(=O)Nc3ccc(F)cc3F)c2C1 (configuration not stated) returned KB-V1 cytotox 23µM*, MCF10A rerep -2%, SW480 rereplic 0%, S-ASM inh -3%, KB-3-1 cytotox inactive and Giardia kill -6.
Screening COc1ccc(/C=C2/S/C(=N/S(=O)(=O)Cc3ccccc3)NC2=O)cc1OC returned KB-V1 cytotox inactive, MCF10A rerep 21%, SW480 rereplic -1%, S-ASM inh 21%, KB-3-1 cytotox inactive and Giardia kill 6.

Compound activity deposited in PubChem by National Center for Advancing Translational Sciences (NCATS).
